# Rows were chosen to be rich in hits. Some 9% of all compounds tested hit in one or more screens of this group.
# 12-LOX inh: Primary qHTS assay for inhibitors of human arachidonate 12S-lipoxygenase (ALOX12): Round 2; Potency, µM (highest dose often 108 µM), for the others: top-dose activity change, negative = inhibition, most hits filed as inhibitors; purified 12hLO, xylenol orange hydroperoxide absorbance; AID 1671190, 2021; Polyunsaturated fatty acid lipoxygenase ALOX12 (Homo sapiens), P18054; 580,000 compounds, 1.1% hits; also: % is scaled to controls: 0 for no effect and ±100 for the full control effect
#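 Hydroperoxide product was detected by ferrous iron/xylenol orange as the 573 to 405 nm absorbance ratio. Arachidonic acid at 40 uM (final) was turned over for 30 min at room temperature by 150 nM human 12hLO, pH 7.0 Hepes buffer, after 15 min compound preincubation.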
# BAZ2B block: qHTS Assay for Inhibitors of BAZ2B | Bromodomain adjacent to zinc finger domain protein 2B (Homo sapiens), Q9UIF8 | AlphaScreen BAZ2B-H3K14Ac peptide displacement | Potency, µM (top dose mostly 114 µM), for the others: top-dose activity change, negative = inhibition, actives largely listed as inhibitors | 360,000 compounds, 4.4% hits; also: % is scaled to controls: 0 for no effect and ±100 for the full control effect; nearly all actives have a fitted effect of over 60% in size
#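 In this displacement format the biotinylated H3(5-23) peptide acetylated at Lys14 serves as ligand at 50 nM, with BAZ2B at 50 nM in PBS pH 7.4 containing 0.01% Tween-20. Donor and acceptor beads are 10 ug/mL final.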
# HP1b chromo inh: HTS for Inhibitors of HP1-beta Chromodomain Interactions with Methylated Histone Tails; 390,000 compounds, 0.56% hits; Potency, µM (titrated, usually from 114 µM), for the others: at the top dose activity change, negative = inhibition, most hits filed as inhibitors; Chromobox protein homolog 1 (Homo sapiens), P83916; AlphaScreen HP1-beta / biotin-H3K9me3 peptide binding; also: nearly all actives have a fitted effect of over 70% in size
#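 HP1-beta protein (50 nM final) preincubated 30 min at room temperature with biotinylated H3(1-18)K9me3 peptide (50 nM) in PBS pH 7.4, 0.01% Tween-20, then compound added for 30 min. AlphaScreen streptavidin donor/nickel chelate acceptor beads (10 ug/mL final), 30 min dark, luminescence read.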
# G9a block: qHTS Assay for Inhibitors of Histone Lysine Methyltransferase G9a; Potency, µM (top dose mostly 102 µM), without a hit: top-dose activity, negative = inhibition, most hits filed as inhibitors; AID 504332, 2011; Histone-lysine N-methyltransferase EHMT2 (Homo sapiens), Q96KQ7; G9a H3K9 monomethylation, AlphaScreen, 2 h; 350,000 compounds, 8.8% hits; also: % is scaled to controls: 0 for no effect and ±100 for the full control effect; nearly all actives have a fitted effect of over 75% in size
#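 Quantitative HTS format: methyltransferase activity on a biotin-tagged H3K9 peptide is measured by AlphaScreen, using a rabbit anti-monomethyl-H3K9 antibody with streptavidin donor and anti-IgG acceptor beads. Final levels are 20 nM enzyme, 500 nM peptide, 20 uM SAM; 2 h RT.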
# JMJD2A Tudor inh: qHTS Assay for Inhibitors of JMJD2A-Tudor Domain; Lysine-specific demethylase 4A (Homo sapiens), O75164; AlphaScreen JMJD2A-Tudor / H3K4me3 peptide binding; Potency, µM (titrated, usually from 114 µM), for the others: at the highest dose activity change, negative = inhibition, actives largely listed as inhibitors; 390,000 compounds, 4.4% hits; AID 504339, 2011; also: % is scaled to controls: 0 for no effect and ±100 for the full control effect; nearly all actives have a fitted effect of over 50% in size
# PLK1 PBD block: qHTS for Inhibitors of PLK1-PDB (polo-like kinase 1 - polo-box domain): Primary Screen; Potency, µM, for inactives: max response, negative = inhibition, hits mostly inhibitors; Serine/threonine-protein kinase PLK1 (Homo sapiens), P53350; Plk1 PBD binding of FITC phosphopeptide, fluorescence polarization; 360,000 compounds, 2.8% hits; also: series mostly up to about 57 µM; % is scaled to controls: 0 for no effect and ±100 for the full control effect; nearly all actives have a fitted effect of over 65% in size
# Target sequence (P53350 whole entry, looked up, the tested form may be a part): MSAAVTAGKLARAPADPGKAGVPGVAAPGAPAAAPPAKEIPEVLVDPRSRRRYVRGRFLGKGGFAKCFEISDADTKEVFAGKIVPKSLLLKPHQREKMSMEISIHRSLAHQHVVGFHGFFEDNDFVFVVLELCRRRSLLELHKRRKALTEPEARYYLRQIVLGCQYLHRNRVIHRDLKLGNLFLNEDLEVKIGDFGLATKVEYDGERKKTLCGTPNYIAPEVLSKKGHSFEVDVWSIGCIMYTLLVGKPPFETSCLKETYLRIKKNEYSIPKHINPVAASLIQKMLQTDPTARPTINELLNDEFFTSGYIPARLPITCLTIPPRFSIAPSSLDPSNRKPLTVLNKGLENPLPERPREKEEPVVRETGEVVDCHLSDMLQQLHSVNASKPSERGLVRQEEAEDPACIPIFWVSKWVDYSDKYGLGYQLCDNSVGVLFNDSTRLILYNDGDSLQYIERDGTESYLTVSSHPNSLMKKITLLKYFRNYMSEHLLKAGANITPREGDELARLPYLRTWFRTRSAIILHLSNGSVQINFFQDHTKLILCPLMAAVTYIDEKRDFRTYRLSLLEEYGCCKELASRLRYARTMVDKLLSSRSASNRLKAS
# * marks the source's active call; other numbers are inactive results; ? = inconclusive; . = no result given; ! = not confirmed by another sample; [ ] = dose if it differs, or a comment. Calls follow the shape of the dose curve; as a rule, active = well fitted curve in the direction sought with a large enough effect; inconclusive = small, poorly fitted or top-dose-only effect, or another doubt; inactive = no such curve, though single readings can be large; an effect the other way counts as inactive or inconclusive. Potency is read from the fitted curve at half-maximal effect.
SMILES,12-LOX inh,BAZ2B block,HP1b chromo inh,G9a block,JMJD2A Tudor inh,PLK1 PBD block
Cc1ccc(-c2csc3ncnc(SCc4ccc(C(=O)O)cc4)c23)cc1,?,50µM*,17%,.,?,-72%
CCCn1c(=O)c2c(ncn2C)n(CCC)c1=O,-32%,7%,24%,0%[59 µM],-17%,-18%
Cc1c(NC(=O)c2ccc(COc3ccc4ccccc4c3)o2)c(=O)n(-c2ccccc2)n1C,-13%,50µM*,1%,?,-31%,-14%
COc1ccc(C(NCC(=O)Nc2c(C)cccc2C)c2ccccc2)cc1 (configuration not stated),0%,32µM*,28µM*,?,20µM*,3%
Cn1cccc1Cc1nnc(SCC(N)=O)n1CCc1ccccc1,176%,-26%,36%,45µM*,-20%,-9%
CCc1ccc(-c2csc3[n+]2CCN3C(C)=O)cc1,?,?,7%,11µM*,-36%,?
CN1CC[C@H]2CN(C(=O)Nc3ccccc3-c3ccccc3)C[C@H]21,34%,.,.,.,.,.
CC1CCN(S(=O)(=O)c2ccc(NC(=O)Cc3cccs3)cc2)CC1,?,?,1%,?,50µM*,-4%
CCCS(=O)(=O)N1CCC(C(=O)NC2CCC(C)CC2)CC1 (configuration not stated),0%,9%,26%,4%,-2%,1%
NC(=O)CCC1NC(=S)N(Cc2ccccc2)C1=O (configuration not stated),2%,-14%,19%,-26%,-14%,-9%
O=C(NC1CCCCC1)/C(=N\O)c1ccccn1,-15%,-31%,-1%,50µM*,?,0%
Cc1ccc(C)c(N(C(=O)Cn2nnc(-c3cccs3)n2)C(C(=O)NC2CCCC2)c2ccncc2)c1 (configuration not stated),-6%,7%,4%,.,-2%,3%
CC1(C)CC(=O)C=C(NC2CCCCCCC2)C1,4%,6%,28%,?,6%,1%
CSc1cc2c(s1)c1cnn(Cc3cccc(N)c3)c(=O)c1n2C,.,.,.,.,3.5µM*,.
CC(C[N+](C)(C)C)OC(=O)c1ccc2c(c1)OCO2 (configuration not stated),25µM*,.,.,.,.,.
CC(C)(/C=N/O)/[N+]([O-])=C/c1ccccc1,?,-7%,37%,50µM*,-7%,-2%
CCOc1cccc(C(=O)Nc2cc(-c3nn4c(C)nnc4s3)ccc2C)c1,9%[57.4 µM],-4%,51%,4%,-12%,-5%
COc1ccc(C(=O)c2cc([N+](=O)[O-])ccc2N2CCCC2)cc1,-22%,?,?,?,-33%,1%
CCOc1cc(N2CCOCC2)c(OCC)cc1NC(=O)COC(=O)C1CCCN1S(=O)(=O)c1ccccc1F (configuration not stated),?,-38%,3%,19%[12.7 µM],-34%,-5%
O=S1OCCSc2sc(=S)sc2SCCO1,28µM*,.,.,.,.,.
O=S(=O)(Nc1ccccc1Cl)c1ccc2[nH]c(=S)oc2c1,?,?,14%,7.1µM*,-18%,-19%
CN1CC(=O)N2[C@H]3c4ccccc4OC[C@@H]3[C@H](c3ccccc3)[C@]2(C)C1=O,1%,.,34%,.,-17%,-4%
Cc1ccc(/C=N/Nc2cn[nH]c(=O)n2)o1,-3%,40µM*,21%,25%,?,-9%
COc1cc(C(=O)Nc2ccccc2SCc2cc(=O)n3nc(C)sc3n2)cc(OC)c1OC,1%,-17%,-2%,-25%,?,27µM*
COc1ccccc1C(=O)NC(=O)CSc1cccc[n+]1[O-],1%,7%,8%,8%,-4%,-14%
SMILES,12-LOX inh,BAZ2B block,HP1b chromo inh,G9a block,JMJD2A Tudor inh,PLK1 PBD block
Cc1ccc(Cl)cc1NC(=O)c1cnn2c1NC(c1ccco1)CC2C(F)(F)F (configuration not stated),-28%,?,5%,-7%,-28%,-2%
COc1ccc(C=C2SC(=S)N(CCCC(=O)Nc3ccc(C(=O)O)c(O)c3)C2=O)cc1OC,?,.,.,.,.,15%
CCOc1ccc(/C=C2\SC(=S)N(C(C(=O)O)c3ccccc3)C2=O)cc1OC (configuration not stated),16µM*,?,16%,?,-29%,?
O=c1oc2ccc(Cl)cc2nc1/C=C(\O)c1cccs1,-146%,50µM*,-1%,3.2µM*,?,53%
CCN(CC(=O)Nc1ccccc1C(F)(F)F)C(=O)c1cc(-c2cccs2)nn1-c1ccccc1,0%,0%,16%,.,-14%,-6%
O=C(COc1ccc(Cl)cc1)Nc1nnc(S(=O)(=O)N2CCCCCC2)s1,5%[57.4 µM],1.8µM*!,?,3.2µM*!,10µM*!,-7%
CC(Sc1ncnc2ccccc12)C(=O)Nc1cccc(Cl)c1Cl (configuration not stated),-3%,.,.,.,.,.
CCOc1ccccc1CNCc1ccc(F)cc1,-10%,-6%,27%,.,-11%,-8%
O=C(O)c1cc([N+](=O)[O-])ccc1NCc1ccccc1Cl,-2%,-8%,-22%,?,-31%,24µM*
CCc1ccc([C@H]2C(C(=O)O)=C[C@@H](CC3CCCC3)N2S(=O)(=O)c2ccc(C)cc2)cc1,-85%,.,27%,.,?,21µM*
Cc1ccc(N(Cc2ccc(C(=O)NN=C3CCN(C)CC3)cc2)S(C)(=O)=O)cc1C,-14%,0%,25%,17%[59 µM],-16%,-3%
Cc1nc(C2CC(O)C2)cc(N2CCC(Oc3ncccn3)CC2)n1 (configuration not stated),39%,.,.,.,.,.
COc1cccc(N(Cc2nnc3n2CCCCC3)C(=O)Nc2ccccc2)c1,0%,0%,41%,0%,-5%,0%
CC1(C)NC(=O)N(CC(=O)N[C@@H]2[C@@H]3CCO[C@@H]3[C@@H]2C2CCCC2)C1=O,4%,.,.,.,.,.

# Compound activity as filed in PubChem BioAssay.
